# Laboratory results published in PubChem BioAssay.
# Where “and” joins values, the source holds several entries; their conditions need not be identical. Identical values can stand only once. The source holds several records for some structures; these can differ, active in one and inactive in another. Calls of active or inactive are those of the source. Unless noted, no stated cut-off is given here; in the data, active means inhibition above about 80%; inactive means the rest.
# Tests used:
# [1] = growth inhibition, single agents and combos, LFS_MB_1R, cell-based, cisplatin or BGB combos, synergistic combos for chromothripsis tumors (AID 1671452); details: LFS_MB_1R medulloblastoma cells, stronger effect = higher value;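 further: cells exposed for 96 hours before readout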
# [2] = growth inhibition, single agents and combos, CRL2098, cell-based, BGB or cisplatin IC20 combos, synergistic combos for chromothripsis tumors (AID 1671454); details: CRL2098 osteosarcoma cells, drug combinations, stronger effect = higher value;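 further: cells exposed for 96 h before readout; 0% = vehicle DMSO and 100% = killing by high DMSO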
# [3] = growth inhibition, single agents and combos, HD-MB03, cell-based, BGB or cisplatin IC20 combos, synergistic combos for chromothripsis tumors (AID 1671455; in the data active means inhibition above about 83%;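 further: 0% = vehicle DMSO and 100% = high DMSO as cytotoxic control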); details: HD-MB03 medulloblastoma cells, stronger effect = higher value
# [4] = growth inhibition, single agents and combos, UWB1.289, cell-based, BGB or cisplatin combos, synergistic combos for chromothripsis tumors (AID 1671456); details: UWB1.289 ovarian carcinoma cells, stronger effect = higher value;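 further: cells exposed to compound for four days; 0% = vehicle DMSO and 100% = killing by high DMSO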
# [5] = growth inhibition, single agents and combos, LFS_MB_2R, cell-based, cisplatin combos, synergistic combos for chromothripsis tumors (AID 1671457); details: LFS_MB_2R medulloblastoma cells, stronger effect = higher value;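 further: cells exposed to compound for four days before readout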
# [6] = UWB1.289_BRCA1 ovarian cancer growth, cell-based, BGB or cisplatin combinations (AID 1671459); details: UWB1.289 BRCA1 ovarian carcinoma, drug combinations, stronger effect = higher value
# [7] = drug combination toxicity in non-malignant astrocytes – cell-based, BGB or cisplatin IC20 combos, cytotoxicity control for chromothriptic childhood tumor combination screen (AID 1671460); details: Human astrocytes, viability inhibition, drug combinations, at 0.5 µM, stronger effect = higher value;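 further: cells exposed to compounds for 96 hours before viability readout; 0% = vehicle and 100% = killing control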
# [8] = CRL1545 cell growth, single agent and combined, cisplatin and BGB IC20 combos (AID 1671464); details: CRL1545 osteosarcoma cells, stronger effect = higher value;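 further: cells exposed to compound for 96 hours before readout; 0% = vehicle DMSO and 100% = high DMSO killing control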
# [9] = P. berghei load reduction in hepatocytes – cell-based, HepG2, luciferase luminescence, HepG2 viability, primary screen (AID 624349; in the data active means parasite load remaining mostly below about 12%, no sharp cut-off; inactive means mostly above about 10%;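 further: 100% = mean of DMSO negative control wells on the same plate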); details: P. berghei liver stage in HepG2, luciferase luminescence, concentration not given here; parasite load remaining: stronger effect = lower value; viability: measured here: HepG2 viability without parasites
# [10] = liver-stage malaria parasite load reduction – cell-based, known kinase inhibitor set, luminescence, hepatoma host viability (AID 624392; call rule not given here;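 further: infected cells incubated roughly two days before readout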); details: Plasmodium liver stage in hepatoma cells, luciferase luminescence, concentration not given here; liver cell % of control: measured here: host liver cell viability; parasite % of control: stronger effect = lower value
# [11] = measured here: combination with BGB IC40, at 0.05 µM
# [12] = measured here: combination with cisplatin, at 0.5 µM
# [13] = measured here: combination with cisplatin, at 5 µM
# [14] = measured here: combination with BGB at IC20, at 0.5 µM
# [15] = measured here: combination with cisplatin at IC20, at 0.5 µM
# [16] = measured here: combo with BGB at IC20, at 0.5 µM
# [17] = measured here: combo with cisplatin at IC20, at 0.5 µM
# [18] = measured here: inhibition with BGB combination, at 0.05 µM
# [19] = measured here: inhibition with cisplatin combination, at 0.05 µM
# [20] = BGB combination, concentration series, at 5 µM
# [21] = cisplatin combination, concentration series, at 5 µM
# [22] = measured here: combo with BGB IC20
# [23] = measured here: combo with cisplatin IC20
# [24] = measured here: with BGB IC20 combination, at 0.5 µM
# [25] = measured here: with cisplatin IC20 combination, at 0.5 µM
smiles,measurement,setting,value
C#Cc1cccc(Nc2ncnc3cc(OC)c(OCCCCCCC(=O)NO)cc23)c1,inhibition,[1]; at 0.5 µM,72.7% (inactive) and 57.9% (inactive)
same,inhibition,[1]; [11],-16.6% and -26.1%
same,inhibition,[1]; [12],88.8% and 73.7%
same,inhibition,[1]; [13],101% and 99%
same,inhibition,[2]; at 0.5 µM,-70.6% (inactive) and -57.7% (inactive)
same,inhibition,[2]; [14],-40.2% and -108%
same,inhibition,[2]; [15],-130% and -17.7%
same,inhibition,[3]; at 0.5 µM,45.5% (inactive) and 17.9% (inactive)
same,inhibition,[3]; [16],34.3% and 16.8%
same,inhibition,[3]; [17],84.2% and 39.1%
same,inhibition,[4]; at 0.5 µM,58.9% (inactive) and 21.7% (inactive)
same,inhibition,[4]; [18],-23% and -18.1%
same,inhibition,[4]; [19],7.84% and -0.343%
same,inhibition,[5]; at 0.5 µM,80.6% (active) and 5.75% (inactive)
same,inhibition,[5]; [12],96% and 17.9%
same,inhibition,[5]; [13],99.8% and 105%
same,inhibition,[6]; [20],108% and 106%
same,inhibition,[6]; at 0.5 µM,64.7% (inactive) and 19.7% (inactive)
same,inhibition,[6]; [21],128% and 122%
same,inhibition,[7],63.5% (inactive) and 39.1% (inactive)
same,inhibition,[7]; [22],58% and 34.9%
same,inhibition,[7]; [23],64.7% and 42.3%
same,inhibition,[8]; at 0.5 µM,34.3% (inactive) and 15.2% (inactive)
same,inhibition,[8]; [24],17.9% and 26.4%
same,inhibition,[8]; [25],41.6% and 7.54%
same,inhibition,"[8]; single agent, at 0.05 µM",-39.2% and -32.8%
same,inhibition,"[8]; single agent, at 5 µM",97.8% and 92.8%
O=C(/C=C/c1ccc(CN(CCO)CCc2c[nH]c3ccccc23)cc1)NO,inhibition,[1]; at 0.5 µM,88.5% (active)
same,inhibition,[1]; [11],0.114%
same,inhibition,[1]; [12],107%
same,inhibition,[1]; [13],101%
same,inhibition,[2]; at 0.5 µM,80.2% (active)
same,inhibition,[2]; [14],80.4%
same,inhibition,[2]; [15],75.9%
same,inhibition,[3]; at 0.5 µM,99.8% (active)
same,inhibition,[3]; [16],99.8%
same,inhibition,[3]; [17],100%
same,inhibition,[4]; at 0.5 µM,88.8% (active)
same,inhibition,[4]; [18],9.36%
same,inhibition,[4]; [19],34.8%
same,inhibition,[5]; at 0.5 µM,87.1% (active)
same,inhibition,[5]; [12],99.3%
same,inhibition,[5]; [13],107%
same,inhibition,[6]; [20],126%
same,inhibition,[6]; at 0.5 µM,95.2% (active)
same,inhibition,[6]; [21],130%
same,inhibition,[7],95.2% (active)
same,inhibition,[7]; [22],92%
same,inhibition,[7]; [23],97.1%
same,inhibition,[8]; at 0.5 µM,87.1% (active)
same,inhibition,[8]; [24],82.2%
same,inhibition,[8]; [25],89.4%
same,inhibition,"[8]; single agent, at 0.05 µM",86.9%
same,inhibition,"[8]; single agent, at 5 µM",94.5%
Nc1ccc(C(=O)Nc2cccc(-c3nc(N4CCOCC4)c4oc5ncccc5c4n3)c2)cn1,parasite load remaining,[9],28.3% (inactive)
same,viability,[9],70.4%
same,liver cell % of control,[10],80.6% and 78.7% and 90.7%
same,parasite % of control,[10],109% (inactive) and 149% (inactive) and 242% (inactive)
